Rows were chosen to be rich in hits. Some 3.9% of all compounds tested hit in one or more screens of this group.
HSF1 inhib: HSF1 inhibition. NIH3T3-HGL HSE-luciferase, MG132-induced, luminescence 8 h; hits give low values. activity change, negative = inhibition, % at 7.5 µM (by protocol). 0.77% of 300,000 active;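 active means more than half of replicate wells show activity change below -50%, luminescence cut by over half; inconclusive means some wells, but at most half, below -50%; inactive means no replicate well below -50%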;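 further: luciferase reports HSF-1 transcriptional activity via heat shock element; 0% = median of DMSO wells and -100% = zero luminescence signal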
MITF TRPM1 HTS: MITF TRPM1 promoter activation in melanoma cells; activation, % at 12.5 µM; 0.75% of 300,000 active; AID 588334; SK-MEL-5 TRPM1-promoter luciferase, 24 h; % of positive control, neutral wells = 0;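 active means mean activation of at least 80% with every replicate also reaching 80%; inconclusive means mean reaches 80% but some replicate falls short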;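 further: 0% = neutral control wells and 100% = parthenolide positive control wells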
esBAF inh: SWI/SNF esBAF complex inhibition | reporter increase, % at 12.5 µM | mouse ES cells, Bmi1-luciferase knock-in reporter, 24 h; 100% = twice the neutral-well signal | 2% of 350,000 active; in the data active means activation above about 40%; inconclusive means no clear call, values can overlap the other calls;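 further: 0% = median of the plate's neutral control wells and 100% = double that signal; a rise in the Bmi1 reporter signal indicates esBAF inhibition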
Wnt act: Wnt/beta-catenin pathway activation. activation, % at 9.35 µM. 1.2% of 300,000 active. Wnt/beta-catenin reporter cell assay, activator, plate reader. AID 743398; in the data active means activation above about 30%, passing the limit was not always enough; inconclusive means no clear call, values can overlap the other calls;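 further: 0% = neutral control wells and 100% = positive control wells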
HSF1 activator: increases HSF-1 driven luciferase reporter signal; 1.7% of 300,000 active; NIH3T3-HGL HSF-1 luciferase reporter, MG132, 8 h; 100% = twice DMSO control signal; activation, % at 9 µM;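 active means mean replicate activation of at least 50% with a set share of replicates each reaching 50%; inconclusive means only one of those two conditions met; inactive means mean below 50% and too few replicates reaching it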;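 further: 0% = median of the neutral control wells and 100% = twice that signal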
The depositor's hits bear a star.

What do the screens show for `Clc1ccc(-c2cc3ccccc3[nH]2)cc1`?
HSF1 inhib: 16; esBAF inh: 81*; Wnt act: 42*; HSF1 activator: 46

What do the screens show for `O=C(Nc1ccccc1F)N1C[C@@H]2[C@H](c3ccccc31)[C@@H](CO)N2C(=O)C1CC1`?
esBAF inh: 49*

How did CCCc1nc2oc3ccccc3c(=O)c2c(=O)n1-c1ccc(C)cc1 do in these assays?
HSF1 inhib: 18; Wnt act: 49*; HSF1 activator: 44

What do the screens show for `COc1cc(/C=N/Nc2nc3ccccc3s2)ccc1OC(=O)c1ccccc1F`?
HSF1 inhib: 66; MITF TRPM1 HTS: 17; Wnt act: 29; HSF1 activator: 85*

Results for CC(=O)c1cnc(Nc2cccc(C)c2)s1 ?
HSF1 inhib: 16; MITF TRPM1 HTS: 92*; Wnt act: -2; HSF1 activator: 17

How did CCN(CC)c1ccc(CNc2nc3ccccc3n2CCN2CCOCC2)cc1 do in these assays?
HSF1 inhib: -60*; MITF TRPM1 HTS: 5; esBAF inh: 18; Wnt act: -2; HSF1 activator: -72

Results for COC(=O)c1cccc(CN2C(=O)C(C)Sc3ccc(C(C)=O)cc32)c1 (configuration not stated) ?
esBAF inh: 46*; Wnt act: 0

What do the screens show for `C[C@@H]1CN([C@@H](C)CO)C(=O)CCCn2cc(nn2)CO[C@@H]1CN(C)C(=O)Nc1ccnc(N2CCOCC2)c1`?
esBAF inh: 1

What do the screens show for `CN(C)/C=C/C(=O)c1cnc(-c2ccccc2)s1`?
HSF1 inhib: -1; MITF TRPM1 HTS: 74; esBAF inh: 56*; Wnt act: 5; HSF1 activator: 11

How did O=C(Nc1ccc(Cl)cc1Cl)c1ccc2ncsc2c1 do in these assays?
HSF1 inhib: 19; MITF TRPM1 HTS: 112*; esBAF inh: 59*; Wnt act: inconclusive; HSF1 activator: 18

What do the screens show for `CC(C)c1ccc(C(C(C(=O)c2ccccc2)N2CCOCC2)N2CCOCC2)cc1` (configuration not stated)?
MITF TRPM1 HTS: 28; esBAF inh: 46*; Wnt act: 9

Results for Cc1ccc(C)c2[nH]c(=O)c(CN(Cc3cccs3)C(=S)NCc3ccco3)cc12 ?
HSF1 inhib: 48; MITF TRPM1 HTS: 7; HSF1 activator: 77*

How did C[C@H](CO)N1C[C@H](C)[C@@H](CN(C)C(=O)Nc2ccccc2)Oc2ncc(Br)cc2C1=O do in these assays?
esBAF inh: -3

What do the screens show for `Cc1ccccc1C(=O)Oc1ccc2ccc(O)cc2c1`?
HSF1 inhib: 22; esBAF inh: 62*; Wnt act: -2; HSF1 activator: 32

What do the screens show for `COc1cccc(NC(=O)c2ccc3c(c2)CCN3S(C)(=O)=O)c1`?
HSF1 inhib: 7; esBAF inh: 56*; Wnt act: 9; HSF1 activator: 21

How did O=C(NN/C(=N/S(=O)(=O)c1ccc(Cl)cc1)c1ccccc1)c1ccc(O)cc1 do in these assays?
HSF1 inhib: 33; MITF TRPM1 HTS: 34; HSF1 activator: 60*

Results for CCNc1oc(COc2ccccc2F)nc1C#N ?
HSF1 inhib: 0; MITF TRPM1 HTS: 13; esBAF inh: 52*; HSF1 activator: -9

Results for O=C1Nc2ccccc2N=C(c2ccccc2)C1Br (configuration not stated) ?
HSF1 inhib: 2; MITF TRPM1 HTS: -4; Wnt act: 2; HSF1 activator: -3

Results for Cc1nn(-c2ccccc2)c(C)c1-c1cc(C(=O)N/N=C/c2cccnc2)[nH]n1 ?
HSF1 inhib: 3; Wnt act: 6; HSF1 activator: -9

Results for COc1ccc(N2Cc3ccc(OC)c(OC)c3C2=O)cc1 ?
HSF1 inhib: 19; MITF TRPM1 HTS: 86*; esBAF inh: 38; Wnt act: -1; HSF1 activator: 21

What do the screens show for `COc1ccc(Cl)cc1C(=O)Nn1cnc2ccccc2c1=O`?
HSF1 inhib: 4; MITF TRPM1 HTS: 3; esBAF inh: 5; Wnt act: -1; HSF1 activator: 4

What do the screens show for `C/C(=N\NC(=O)c1cccc2ccccc12)c1ccccn1`?
HSF1 inhib: 5; MITF TRPM1 HTS: -75; esBAF inh: -23; Wnt act: 5; HSF1 activator: -5

Results for CN1c2ccc(-c3ccccc3)cc2[C@H]2[C@H](CCN2C(=O)Cc2ccccc2)[C@H]1CO ?
esBAF inh: 1

What do the screens show for `Clc1ccc(-c2cc(CSc3ccccc3)on2)cc1`?
HSF1 inhib: 33; MITF TRPM1 HTS: 127*; esBAF inh: 22; Wnt act: -1; HSF1 activator: 66*

Results for COCCCn1c(-c2ccc(OC)cc2)nc2c1c(=O)[nH]c(=O)n2Cc1ccccc1 ?
HSF1 inhib: 0; MITF TRPM1 HTS: 4; esBAF inh: -1; Wnt act: -1; HSF1 activator: 15

Results for CC(=O)Nc1cc(F)c2c(c1F)Cc1cc(F)ccc1-2 ?
MITF TRPM1 HTS: 50; esBAF inh: 103*; Wnt act: 0

Results for Cc1ccc(NC(=O)c2cnccn2)c(Br)c1 ?
HSF1 inhib: 5; MITF TRPM1 HTS: 71; esBAF inh: 52*; Wnt act: 13; HSF1 activator: 31

Results for CCS(=O)(=O)Nc1ccc2c(c1)C(=O)N(C)C[C@@H](OC)[C@H](C)CN(C(=O)CN(C)C)[C@@H](C)CO2 ?
esBAF inh: 1

How did Nc1cccc(/C=C/C(=O)O)c1 do in these assays?
HSF1 inhib: -58*; MITF TRPM1 HTS: 1; Wnt act: 1; HSF1 activator: -70

How did C[C@H](CO)N1C[C@H](C)[C@H](CN(C)Cc2ccc3c(c2)OCO3)OCCCC[C@H](C)Oc2ccc(NC(=O)c3ccncc3)cc2C1=O do in these assays?
esBAF inh: -1

How did CCc1c(C)nc2ncnn2c1Nc1ccc(C(C)=O)cc1 do in these assays?
HSF1 inhib: -3; MITF TRPM1 HTS: 33; esBAF inh: 48*; Wnt act: 26; HSF1 activator: 1

How did O=C(Nc1cc(Cl)ccc1O)c1snnc1-c1ccccc1 do in these assays?
HSF1 inhib: -1; MITF TRPM1 HTS: -9; esBAF inh: -15; Wnt act: -8; HSF1 activator: -7

How did CC(C)CC#Cc1cnc2c(c1)C(=O)N([C@H](C)CO)C[C@@H](C)[C@H](CN(C)S(C)(=O)=O)O2 do in these assays?
esBAF inh: -10

Results for CC1CCN(C(=O)c2cc3c(ccc4ccccc43)o2)CC1 ?
HSF1 inhib: -7; MITF TRPM1 HTS: 29; Wnt act: 33*; HSF1 activator: -7

How did CC(=O)Nc1cccc(OCCCOc2ccc([N+](=O)[O-])cc2)c1 do in these assays?
HSF1 inhib: 7; MITF TRPM1 HTS: 19; Wnt act: 1; HSF1 activator: 28

Screening results: PubChem BioAssay, Broad Institute
